Reference: ChEMBL document CHEMBL3988442, “University of Dundee, Small-Polar-MMV Screening Library” (2021)
For some of these results: Potency and affinity values are given separately.

Key:
Parameters in all cases: scale not given: direction of the effect not stated beside the values
[1] = target: Protein translocase subunit SecA (Escherichia coli (strain K12)) (UniProt P10408); experiment: Assay to Identify E. coli SecA ATPase Inhibitors; type: functional; settings: 30 µM
[2] = target: T1, Ubiquitin-activating enzyme e1, putative (Leishmania donovani (strain BPK282A1)) (UniProt E9BSI1); experiment: Leishmania donovani Ubiquitin Activating Enzyme (LdE1); type: functional; settings: 30 µM
T1 sequence (whole entry): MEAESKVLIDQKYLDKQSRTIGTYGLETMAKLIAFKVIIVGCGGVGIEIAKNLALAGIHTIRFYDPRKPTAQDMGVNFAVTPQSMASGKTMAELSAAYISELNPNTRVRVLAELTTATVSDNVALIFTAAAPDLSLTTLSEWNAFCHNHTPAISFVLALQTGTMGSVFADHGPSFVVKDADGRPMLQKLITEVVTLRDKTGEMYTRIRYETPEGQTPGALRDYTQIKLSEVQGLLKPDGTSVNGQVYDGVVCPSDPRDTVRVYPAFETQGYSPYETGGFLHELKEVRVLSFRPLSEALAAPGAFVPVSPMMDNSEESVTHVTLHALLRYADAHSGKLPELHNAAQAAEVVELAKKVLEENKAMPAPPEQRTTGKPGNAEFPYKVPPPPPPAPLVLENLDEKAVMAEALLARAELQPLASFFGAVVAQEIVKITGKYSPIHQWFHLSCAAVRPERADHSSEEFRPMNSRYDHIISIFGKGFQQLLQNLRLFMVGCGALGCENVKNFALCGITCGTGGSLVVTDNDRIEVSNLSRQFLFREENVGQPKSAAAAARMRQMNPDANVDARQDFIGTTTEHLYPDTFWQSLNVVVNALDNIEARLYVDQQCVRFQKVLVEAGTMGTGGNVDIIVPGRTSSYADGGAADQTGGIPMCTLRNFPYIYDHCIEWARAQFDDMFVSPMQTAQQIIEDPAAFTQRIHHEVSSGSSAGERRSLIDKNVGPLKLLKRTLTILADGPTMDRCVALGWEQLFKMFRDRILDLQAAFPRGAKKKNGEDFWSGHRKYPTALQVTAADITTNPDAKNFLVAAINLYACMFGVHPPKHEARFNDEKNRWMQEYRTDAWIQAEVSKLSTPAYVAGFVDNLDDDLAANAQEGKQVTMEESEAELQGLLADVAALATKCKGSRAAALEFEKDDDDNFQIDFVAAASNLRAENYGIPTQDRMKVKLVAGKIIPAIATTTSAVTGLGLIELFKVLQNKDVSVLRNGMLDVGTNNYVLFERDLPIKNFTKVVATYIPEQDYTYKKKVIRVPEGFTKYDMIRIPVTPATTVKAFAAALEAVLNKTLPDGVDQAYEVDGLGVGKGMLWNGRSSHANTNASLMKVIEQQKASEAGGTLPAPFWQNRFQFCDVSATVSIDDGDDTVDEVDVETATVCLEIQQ

[3] = target: AMP-activated protein kinase, AMPK (Homo sapiens) (UniProt P54646+O43741+P54619+Q9UGJ0+Q9Y478+Q13131+Q9UGI9); experiment: AMP-dependent Kinase enzyme assay. An in vitro enzyme assay that detects ADP turnover that is directly proportional to AMPK activity. This uses naive AMPK that is activated during the assay with MK-8722; type: functional; settings: 30 µM
[4] = target: Sialic acid-binding Ig-like lectin 9 (Homo sapiens) (UniProt Q9Y336); experiment: Hs-Siglec9 ALPHAscreen SOP 20170721; settings: 10 µM
Trypanosoma cruzi = experiment: Trypanosoma cruzi phosphomannomutase and mannose-1-phosphate guanylyltransferase assay; type: functional; settings: 10 µM
[5] = target: T2, Arginase-2, mitochondrial (Homo sapiens) (UniProt P78540); experiment: in vitro enzyme assay to detect the production of urea directly proportional to the activity of Arginase II; type: functional; settings: 33.3 µM; also: in the data most compounds retested in dose-response had high values
T2 sequence (whole entry): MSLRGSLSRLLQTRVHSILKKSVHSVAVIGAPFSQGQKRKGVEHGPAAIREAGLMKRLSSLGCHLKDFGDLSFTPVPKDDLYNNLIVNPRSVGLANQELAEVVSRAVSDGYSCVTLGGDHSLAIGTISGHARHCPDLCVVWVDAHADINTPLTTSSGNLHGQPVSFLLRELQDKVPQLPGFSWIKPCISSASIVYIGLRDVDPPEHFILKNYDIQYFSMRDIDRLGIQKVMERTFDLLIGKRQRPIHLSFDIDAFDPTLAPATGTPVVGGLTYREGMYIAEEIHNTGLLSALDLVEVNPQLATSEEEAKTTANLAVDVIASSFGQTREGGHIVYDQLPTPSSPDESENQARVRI

[6] = target: T3, Proteasome subunit beta (Trypanosoma cruzi) (UniProt O96673); experiment: Trypanosoma cruzi proteasome chymotrypsin-like activity (TcProtChymo) assay.; also: in the data most compounds retested in dose-response had high values; type: functional; settings: 9.37 µM
T3 sequence (whole entry): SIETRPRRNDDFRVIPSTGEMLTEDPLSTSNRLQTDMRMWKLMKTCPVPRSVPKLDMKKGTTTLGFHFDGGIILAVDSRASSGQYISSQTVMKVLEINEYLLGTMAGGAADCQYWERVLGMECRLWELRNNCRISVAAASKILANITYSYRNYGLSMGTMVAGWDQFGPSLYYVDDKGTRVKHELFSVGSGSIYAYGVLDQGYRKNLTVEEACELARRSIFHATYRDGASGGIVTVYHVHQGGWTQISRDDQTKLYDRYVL

Homo sapiens = species: Homo sapiens; experiment: To identify inhibition of the IFN signalling (Jak-Stat) pathway via expression of an eGFP reporter gene under the control of an IFN-stimulated response element (ISRE) containing MxA promoter.; type: functional; settings: 30 µM
[7] = target: T4, Tyrosyl-tRNA synthetase, putative (Trypanosoma cruzi (strain CL Brener)) (UniProt Q4DSP6); experiment: Trypanosoma cruzi tyrosyl tRNA synthetase (TcYRS) _High Tyrosine SOP; type: functional; settings: 30 µM; also: in the data most compounds retested in dose-response had high values
T4 sequence (whole entry): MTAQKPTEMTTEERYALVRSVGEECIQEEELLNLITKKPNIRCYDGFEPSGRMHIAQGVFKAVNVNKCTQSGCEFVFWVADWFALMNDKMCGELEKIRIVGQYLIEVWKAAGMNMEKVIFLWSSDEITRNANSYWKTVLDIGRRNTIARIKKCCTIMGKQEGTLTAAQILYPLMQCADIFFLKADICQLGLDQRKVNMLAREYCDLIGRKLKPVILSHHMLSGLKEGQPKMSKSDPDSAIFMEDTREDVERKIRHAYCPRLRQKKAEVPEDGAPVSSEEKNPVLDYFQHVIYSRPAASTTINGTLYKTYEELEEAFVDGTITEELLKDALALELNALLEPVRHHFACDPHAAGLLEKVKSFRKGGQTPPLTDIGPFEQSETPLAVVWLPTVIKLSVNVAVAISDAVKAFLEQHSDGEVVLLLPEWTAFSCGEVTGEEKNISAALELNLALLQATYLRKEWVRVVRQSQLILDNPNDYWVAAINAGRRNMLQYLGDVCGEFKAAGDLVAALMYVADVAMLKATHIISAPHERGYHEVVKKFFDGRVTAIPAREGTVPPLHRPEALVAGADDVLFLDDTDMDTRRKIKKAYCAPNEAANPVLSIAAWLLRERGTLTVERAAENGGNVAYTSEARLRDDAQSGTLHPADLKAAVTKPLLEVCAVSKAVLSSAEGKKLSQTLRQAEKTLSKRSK

[8] = target: T4, Tyrosyl-tRNA synthetase, putative (Trypanosoma cruzi (strain CL Brener)); experiment: Trypanosoma cruzi tyrosyl tRNA synthetase (TcYRS) SOP; type: functional; settings: 30 µM
[9] = target: Chromo domain-containing protein 1 (Saccharomyces cerevisiae (strain ATCC 204508 / S288c) (Baker's yeast)) (UniProt P32657); experiment: ScCHD-1 Enzyme Inhibition Assay; type: functional; settings: 30 µM; also: in the data most compounds retested in dose-response had high values
Chromo domain-containing protein 1 (Saccharomyces cerevisiae (strain ATCC 204508 / S288c) (Baker's yeast)), sequence (P32657 whole entry, the tested form may be a part): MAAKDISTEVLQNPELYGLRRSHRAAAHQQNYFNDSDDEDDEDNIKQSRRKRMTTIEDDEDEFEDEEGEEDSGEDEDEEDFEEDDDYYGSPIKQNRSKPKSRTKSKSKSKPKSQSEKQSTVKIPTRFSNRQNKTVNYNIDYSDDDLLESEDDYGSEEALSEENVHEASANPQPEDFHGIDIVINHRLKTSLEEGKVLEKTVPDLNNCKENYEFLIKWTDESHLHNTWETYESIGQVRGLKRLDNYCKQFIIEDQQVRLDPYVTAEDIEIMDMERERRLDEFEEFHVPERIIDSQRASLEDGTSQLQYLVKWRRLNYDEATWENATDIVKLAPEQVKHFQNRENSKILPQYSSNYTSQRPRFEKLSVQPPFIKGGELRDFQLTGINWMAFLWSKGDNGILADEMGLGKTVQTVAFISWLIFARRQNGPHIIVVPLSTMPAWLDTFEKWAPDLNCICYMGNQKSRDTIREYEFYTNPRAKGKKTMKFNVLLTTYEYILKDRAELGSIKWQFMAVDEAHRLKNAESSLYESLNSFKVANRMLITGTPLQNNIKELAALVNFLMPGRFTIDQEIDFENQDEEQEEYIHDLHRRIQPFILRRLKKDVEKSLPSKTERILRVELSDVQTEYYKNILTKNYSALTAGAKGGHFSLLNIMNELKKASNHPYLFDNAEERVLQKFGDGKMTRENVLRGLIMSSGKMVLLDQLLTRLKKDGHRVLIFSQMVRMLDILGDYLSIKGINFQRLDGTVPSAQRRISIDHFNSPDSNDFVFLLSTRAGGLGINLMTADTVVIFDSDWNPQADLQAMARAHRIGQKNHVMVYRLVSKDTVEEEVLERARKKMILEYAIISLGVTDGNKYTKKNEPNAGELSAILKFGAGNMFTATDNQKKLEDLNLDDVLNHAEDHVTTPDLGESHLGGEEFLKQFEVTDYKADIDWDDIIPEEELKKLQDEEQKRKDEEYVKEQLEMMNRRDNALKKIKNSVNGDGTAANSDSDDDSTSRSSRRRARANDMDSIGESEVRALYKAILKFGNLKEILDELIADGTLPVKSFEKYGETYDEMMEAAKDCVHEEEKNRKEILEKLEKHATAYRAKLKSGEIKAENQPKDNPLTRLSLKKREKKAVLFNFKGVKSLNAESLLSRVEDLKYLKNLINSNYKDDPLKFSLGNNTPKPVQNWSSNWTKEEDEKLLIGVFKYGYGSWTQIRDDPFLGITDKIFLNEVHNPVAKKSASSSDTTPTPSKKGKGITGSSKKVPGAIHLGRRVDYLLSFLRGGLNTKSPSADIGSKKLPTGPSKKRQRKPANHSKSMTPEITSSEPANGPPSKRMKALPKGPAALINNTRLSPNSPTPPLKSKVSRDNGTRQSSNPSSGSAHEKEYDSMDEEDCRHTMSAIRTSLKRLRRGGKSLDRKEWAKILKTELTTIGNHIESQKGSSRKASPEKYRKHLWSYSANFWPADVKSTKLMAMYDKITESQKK

Protein translocase subunit SecA (Escherichia coli (strain K12)), sequence (P10408 whole entry): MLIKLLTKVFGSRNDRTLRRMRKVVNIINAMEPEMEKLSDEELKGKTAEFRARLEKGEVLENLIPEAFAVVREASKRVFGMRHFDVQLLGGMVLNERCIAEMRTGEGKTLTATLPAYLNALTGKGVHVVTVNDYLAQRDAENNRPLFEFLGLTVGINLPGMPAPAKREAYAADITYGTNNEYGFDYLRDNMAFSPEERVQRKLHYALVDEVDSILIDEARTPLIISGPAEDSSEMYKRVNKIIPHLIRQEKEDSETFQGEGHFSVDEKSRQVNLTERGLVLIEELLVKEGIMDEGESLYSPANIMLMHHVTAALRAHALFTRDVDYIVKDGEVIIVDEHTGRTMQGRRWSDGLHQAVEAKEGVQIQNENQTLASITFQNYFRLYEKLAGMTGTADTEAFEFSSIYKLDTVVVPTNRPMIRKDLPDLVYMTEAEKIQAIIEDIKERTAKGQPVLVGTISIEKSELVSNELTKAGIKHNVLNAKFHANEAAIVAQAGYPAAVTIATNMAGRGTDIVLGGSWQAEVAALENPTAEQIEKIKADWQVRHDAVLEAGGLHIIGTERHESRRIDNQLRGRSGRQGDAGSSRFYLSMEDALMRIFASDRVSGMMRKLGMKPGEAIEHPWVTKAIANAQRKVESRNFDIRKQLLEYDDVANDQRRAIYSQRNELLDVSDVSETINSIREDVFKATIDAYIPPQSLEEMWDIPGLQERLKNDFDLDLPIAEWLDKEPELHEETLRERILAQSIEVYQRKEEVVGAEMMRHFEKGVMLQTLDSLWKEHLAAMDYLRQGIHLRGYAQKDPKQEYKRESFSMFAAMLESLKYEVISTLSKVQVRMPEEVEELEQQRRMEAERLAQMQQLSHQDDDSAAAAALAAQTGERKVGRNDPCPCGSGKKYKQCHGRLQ
Sialic acid-binding Ig-like lectin 9 (Homo sapiens), sequence (Q9Y336 whole entry): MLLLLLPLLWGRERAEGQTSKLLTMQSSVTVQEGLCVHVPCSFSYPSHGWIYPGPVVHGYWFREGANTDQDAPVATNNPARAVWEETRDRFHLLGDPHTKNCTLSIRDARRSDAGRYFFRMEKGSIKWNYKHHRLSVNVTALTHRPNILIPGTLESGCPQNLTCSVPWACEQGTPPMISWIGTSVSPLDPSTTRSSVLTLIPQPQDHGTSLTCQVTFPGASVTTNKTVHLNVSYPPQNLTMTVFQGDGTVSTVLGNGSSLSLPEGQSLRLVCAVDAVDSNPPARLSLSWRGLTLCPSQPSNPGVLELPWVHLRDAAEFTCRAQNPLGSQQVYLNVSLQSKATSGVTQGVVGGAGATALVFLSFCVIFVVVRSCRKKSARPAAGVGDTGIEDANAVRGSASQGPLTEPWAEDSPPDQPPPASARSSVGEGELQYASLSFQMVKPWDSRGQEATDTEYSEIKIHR

Compound	Percent Effect [1] [%]	Percent Effect [2] [%]	Percent Effect [3] [%]	Percent Effect [4] [%]	Percent Effect (Trypanosoma cruzi) [%]	Percent Effect [5] [%]	Percent Effect [6] [%]	Percent Effect (Homo sapiens) [%]	Percent Effect [7] [%]	Percent Effect [8] [%]	Percent Effect [9] [%]
CS(=O)(=O)Cc1ccc(CNC(=O)c2cccnc2O)cc1	-1.42	13.9	8.18	5.03	-5.64	1.94	22.3	17.9	3.12	7.59	-7.98
O=C(CCC1CC1)N1C[C@@H](CN2CCCC2)[C@@H](CO)C1	-2.75	0	2.73	1.73	-2.46	-8.28	3.49	4.43	2.15	6.17	-2.02
O=C(O)c1c[nH]c2cc(NS(=O)(=O)c3cccc(Cl)c3F)ccc12	-4.73	-10.4	-45.8	7.97	0.562	5.69	4.22	2.38	-11.7	-24.4	0.552
COC(=O)C(NC(=O)c1ccco1)c1cc(F)ccc1F (stereo not given)	-3.29	5.2	19.7	11.4	6.93	-0.712	9.46	-16.9	1.94	14.6	-8.66
CSCc1cccc(C(=O)N2CCN(CC(C)O)CC2)c1 (stereo not given)	-1.86	-2.6	-1.05	3.73	-7.68	2.13	11.8	17.2	1.94	-2.44	-1.72
Cc1ccccc1-c1cc(C(=O)N2CCn3c(C)nnc3C2)[nH]n1	-5.53	10.5	-1.51	3.48	6.01	0	4.34	4.27	-0.49	17.1	-10.8
Cc1cc(CN2CCN(CC(O)C(C)(C)C)CC2)no1 (stereo not given)	0.683	15.2	-2.9	10.4	4.63	1.52	4.83	14.7	5.42	16.5	-5.62
CC(NC(=O)NCCCn1cccn1)c1cccnc1 (stereo not given)	-4.3	-2.67	-0.757	-5.85	-4.77	-3.12	7.85	1.99	-1.64	-6.17	6.57
Cc1ccc(N2CCCC(NCc3nc(C)c(C)o3)C2)nn1 (stereo not given)	-2.18	-1.27	-3.24	1.76	9.54	-1.07	-2.4	2.43	3.12	15.2	-25.4
Cc1nnc2n1CCN(Cc1csc(Cc3ccccc3)n1)C2	-5.45	5.41	-7.1	3.42	3.25	4.62	3.41	8.73	8.91	15.8	-1.48
CCc1nc2n(n1)CC(NCC(=O)Nc1nccs1)CC2 (stereo not given)	-2.54	-2.53	-11.6	-5.43	-5.95	-1.9	-0.737	15.1	2.46	-8.86	-2.63
CN(C)S(=O)(=O)N1CCC(Oc2cnccn2)CC1	-5.97	13	-2.04	3.81	1.28	-1.94	20.2	6.27	4.23	14.1	-9.34
COc1ccc(CNC(=O)NCc2c(C)cc(C)[nH]c2=O)cc1	-5.07	13.2	-3.13	12.1	0.84	-5.04	6.18	-18.2	3.45	13.6	3.42
c1cnnc(N2CCCC2CNCc2cnc(N3CCCC3)nc2)c1 (stereo not given)	0.488	-1.27	13.5	6.03	1.33	2.8	4.8	16.1	5.21	0	-7.82
Cc1noc(C)c1C(=O)NCC(C)N(C)C (stereo not given)	1.71	16.2	-3.02	-9.99	-7.71	-1.29	21.5	11.2	3.96	13.4	-3.89
COc1ccc(F)c(CN2CCC(c3cc(O)nc(C)n3)C2)c1 (stereo not given)	-8.36	23	-0.897	-0.78	5.93	-3.94	15.3	11.7	5.38	14.3	-15
COc1cccn(CC(=O)N(C)Cc2ccoc2)c1=O	-7	-5.48	-5.18	30.6	1.59	0.399	2.48	-11	2.08	3.7	1.52
Cc1cnc(CN(C)CC2CCCN2c2cccnn2)cn1 (stereo not given)	1.21	15.6	-9.07	-13.5	1.27	-5.26	17.1	4.87	6.67	25.9	-25.4
Cc1nc(C2CCCN(C(=O)c3cc(Cl)c[nH]3)C2)no1 (stereo not given)	-5.67	12.7	-0.617	10.9	3.87	-6.46	1.88	-5.6	5.42	13.9	-7.78
Cc1nc(C)n(CC2CCCN2Cc2cc(C)on2)n1 (stereo not given)	-7.09	5.2	-68.4	-5.71	-2.06	3.58	12.2	19.8	0	7.06	-23.5
